According to PubChem BioAssay AID504834 (National Center for Advancing Translational Sciences (NCATS), 2011):
Hit rate of the full screen: of about 320,000 compounds, about 22,000 (6.9%) were called active. Entries that show only a call come without a potency. Not shown: some 27% with an inconclusive outcome. Calls come from the whole dose curve; as a rule, active = well fitted inhibition curve with a large enough effect; inconclusive = small, poorly fitted or top-dose-only effect, or another doubt; inactive = no such curve, though single readings can be large or run the other way. The full list was thinned out, with actives kept by preference.

assay: Primary qHTS for delayed death inhibitors of the malarial parasite plastid, 96 hour incubation; conditions: P. falciparum luciferase reporter growth; series mostly up to 28.7 µM
Method in brief: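 Erythrocytes infected with luciferase-expressing P. falciparum were dispensed at 2% hematocrit and 0.05% parasitemia (final), then incubated with compounds 96 hours at 37 C in 5% CO2. Luminescence after detection reagent addition reported growth.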
Potency is the fitted concentration of half-maximal effect.

**Q.** Which Potency does the source give for COc1ccccc1CC(=O)Nc1ccc(S(=O)(=O)N2CCCC2)cc1 here?
**A.** The Potency was “inactive”.

**Q.** With CCc1ccc(C(=O)N2CCN(S(=O)(=O)c3sc(C(=O)O)c(C)c3C(=O)O)CC2)cc1 as the molecule, how does the Potency read?
**A.** Its Potency is “inactive”.

**Q.** With COc1ccc(-c2nc3c(s2)CCc2onc(-c4ccc(OC)cc4)c2-3)cc1 as the molecule, how does the Potency read?
**A.** Its Potency is “inactive”.

**Q.** Which Potency does the source give for COc1cc2c(cc1OC)/C(=C/C(=O)c1ccc(NC(C)=O)cc1)NCC2 here?
**A.** Its Potency is “inactive”.

**Q.** Which Potency does the source give for CSc1sc(C(=O)NNC(=O)c2ccc(Cl)cc2)c2c1C=CCC2 here?
**A.** Its Potency is “inactive”.

**Q.** Which Potency does the source give for O=C(CNC(=O)Cc1ccccc1)N=Nc1c(O)[nH]c2ccc(Br)cc12 here?
**A.** Its Potency is “inactive”.

**Q.** Which Potency does the source give for Nc1c(N(CCCO)C(=O)C2CCCC2)c(=O)[nH]c(=O)n1Cc1ccccc1 here?
**A.** Its Potency is “inactive”.

**Q.** Which Potency does the source give for Cc1cccn2cc(-c3cccc(S(=O)(=O)N4CCCCC4)c3)nc12 here?
**A.** The Potency was “inactive”.

**Q.** Which Potency does the source give for Cc1nnc(SCC(=O)Nc2ccc(S(=O)(=O)Nc3ccc(Cl)nn3)cc2)s1 here?
**A.** The Potency was “inactive”.

**Q.** For CN(Cc1nc2ccccc2s1)C(=O)c1ccc(F)cc1, which Potency is on record?
**A.** Its Potency is “inactive”.

**Q.** For Cc1ccc2[nH]c(=O)c(-c3nc4c(C)cccn4c3NCc3ccco3)cc2c1, which activity change, negative = inhibition is on record?
**A.** Its activity change, negative = inhibition is 10.9% [at 5.75 µM] (inactive).

**Q.** Which Potency does the source give for CC(C)[C@@H]1COC(c2cccc(C3=N[C@H](C(C)C)CO3)c2)=N1 here?
**A.** Its Potency is “inactive”.

**Q.** With O=C(CCSc1ccccc1)N1CCN(c2ccccc2F)CC1 as the molecule, how does the Potency read?
**A.** Its Potency is “inactive”.

**Q.** With CC(C)c1ccc2c(c1)c(SC(C)(C)C)c(CC(C)(C)C(=O)O)n2Cc1ccc(Cl)cc1 as the molecule, how does the Potency read?
**A.** Its Potency is 7.38 µM (active).

**Q.** For O=c1cc(CN2CCN(S(=O)(=O)/C=C/c3ccccc3)CC2)c2ccc(O)cc2o1, which Potency is on record?
**A.** The Potency was 11.7 µM (active).

**Q.** Which Potency does the source give for Cc1ccc(C(C)C)c(OCCSc2nc3ccccc3n2CC(=O)O)c1 here?
**A.** The Potency was 13.1 µM (active).

**Q.** For [O-][N+]12CCCCC1CCCC2CO (centres undefined), which Potency is on record?
**A.** The Potency was “inactive”.

**Q.** Which Potency does the source give for O=C(OC(C(=O)NC1CCCC1)c1ccc(F)cc1)c1ccno1 (centres undefined) here?
**A.** Its Potency is “inactive”.

**Q.** With O=C1N=C(N2CCOCC2)S/C1=C\C=C/c1ccccc1 as the molecule, how does the Potency read?
**A.** Its Potency is “inactive”.

**Q.** Which Potency does the source give for Nc1ccc(Nc2ccccc2)cc1 here?
**A.** The Potency was 9.28 µM (active).

**Q.** With Cc1c(NC(=O)CSCc2ccccc2)cccc1C(=O)O as the molecule, how does the Potency read?
**A.** Its Potency is 10.4 µM (active).

**Q.** For CCOC(=O)C1=C(O)/C(=C/c2ccc(OCC(=O)Nc3ccc(C)cc3)cc2)N=C1C, which Potency is on record?
**A.** Its Potency is “inactive”.

**Q.** For O=C(NCC(=O)N1CCCCCCC1)c1ccccc1Cl, which Potency is on record?
**A.** The Potency was “inactive”.

**Q.** Which Potency does the source give for CCn1nc(C)cc1C(=O)N1CCCC(C(=O)c2cccc(OC)c2)C1 (centres undefined) here?
**A.** Its Potency is “inactive”.

**Q.** Which Potency does the source give for O=C(NCCCN1CCCC1=O)c1ccc(S(=O)(=O)Nc2ccccc2)cc1 here?
**A.** Its Potency is “inactive”.

**Q.** Which Potency does the source give for COc1ccc(Cl)cc1NC(=O)COc1ccc2c(c1)OCO2 here?
**A.** The Potency was “inactive”.

**Q.** For O=C(COc1ccc2c3c(c(=O)oc2c1)CCC3)NC1CCCCC1, which Potency is on record?
**A.** Its Potency is “inactive”.

**Q.** With COc1cccc(CC2(CO)CCCN(CC3=Cc4cc(OC)ccc4OC3)C2)c1 (centres undefined) as the molecule, how does the Potency read?
**A.** The Potency was “inactive”.

**Q.** With CCOc1ccc(NS(=O)(=O)c2ccc(Cl)c(C(=O)N(C)Cc3cccnc3)c2)cc1 as the molecule, how does the Potency read?
**A.** The Potency was “inactive”.

**Q.** With COc1ccc(S(=O)(=O)N2CCOCC2)cc1NC(=O)COc1ccccc1 as the molecule, how does the Potency read?
**A.** Its Potency is “inactive”.

**Q.** For O=C(Cn1cc(C(=O)C2CC2)c2ccccc21)Nc1ccccc1Cl, which Potency is on record?
**A.** The Potency was “inactive”.

**Q.** With COc1cccc(NC(=O)CN(C)C(=O)c2cc(C3CC3)nn2-c2ccccc2)c1 as the molecule, how does the Potency read?
**A.** Its Potency is “inactive”.

**Q.** Which Potency does the source give for C=CCN(C(=O)Cn1ncc2c1-c1cc(C)ccc1OC2)c1ccccc1 here?
**A.** The Potency was 9.28 µM (active).

**Q.** For COC(=O)C1CCCCN1C(=O)c1ccc(OC2CCN(C(C)=O)CC2)c(OC)c1 (centres undefined), which Potency is on record?
**A.** Its Potency is 11.7 µM (active).

**Q.** For CCO[C@H]1OC(C(=O)N2CCOCC2)=C[C@@H](c2ccc3c(c2)OCO3)[C@@H]1CCCO, which Potency is on record?
**A.** Its Potency is “inactive”.

**Q.** With Nc1nc(SCC(=O)NCCN2CCOCC2)nc2sc3c(c12)CCC3 as the molecule, how does the Potency read?
**A.** Its Potency is 13.1 µM (active).

**Q.** With CNC[C@H](CC1CCCCC1)NC[C@H](NCCC1CCCC1)[C@H](C)O as the molecule, how does the Potency read?
**A.** The Potency was 11.7 µM (active).

**Q.** Which Potency does the source give for CC(=O)c1cc(CN2CCC(n3nccc3NC(=O)c3ccccc3Cl)CC2)cs1 here?
**A.** The Potency was “inactive”.

**Q.** With Cc1cc(=O)oc2c(C)c(OCC(=O)NCCc3ccc(S(N)(=O)=O)cc3)ccc12 as the molecule, how does the Potency read?
**A.** Its Potency is “inactive”.

**Q.** For CCOC(=O)c1csc(NC(=O)c2ccc(S(=O)(=O)N3CCCC3)cc2)n1, which Potency is on record?
**A.** The Potency was “inactive”.

**Q.** For N#Cc1ccccc1S(=O)(=O)N1CCN(Cc2c(O)ccc3ccccc23)CC1, which Potency is on record?
**A.** Its Potency is “inactive”.

**Q.** With O=C(Cc1cccs1)N(CC1CCCO1)C1(C(=O)NC2CCCCC2)CCCCC1 (centres undefined) as the molecule, how does the Potency read?
**A.** Its Potency is “inactive”.

**Q.** With COC(=O)c1ccc(CSc2nncn2C)cc1 as the molecule, how does the Potency read?
**A.** Its Potency is “inactive”.

**Q.** Which Potency does the source give for CCCCNc1nc2c(c(=O)[nH]c(=O)n2C)n1CCOc1ccccc1 here?
**A.** Its Potency is “inactive”.

**Q.** For Cc1nn(Cc2ccccc2)c(C)c1C(=O)NCCCN1CCCC1=O, which Potency is on record?
**A.** The Potency was “inactive”.

**Q.** For COc1ccc(C2/C(=C(/O)c3ccccc3)C(=O)C(=O)N2c2ncccn2)cc1OC (centres undefined), which Potency is on record?
**A.** Its Potency is “inactive”.

**Q.** For N[C@@H](Cc1ccccc1)C(=O)N1CCOCC1, which Potency is on record?
**A.** The Potency was “inactive”.

**Q.** With NC(=O)c1cc(-c2cccnc2)nc2ccc(Br)cc12 as the molecule, how does the Potency read?
**A.** The Potency was “inactive”.

**Q.** For Clc1ccc(Cn2ncc3c(NCc4cccnc4)ncnc32)cc1, which Potency is on record?
**A.** The Potency was “inactive”.

**Q.** Which Potency does the source give for Cn1c(=O)[nH]c(=O)c2c1nc(N1CCCCCC1)n2CC(=O)c1ccccc1 here?
**A.** Its Potency is “inactive”.

**Q.** Which Potency does the source give for CN(C(=O)COC(=O)c1cc(-c2ccco2)nc2ccccc12)C1CCS(=O)(=O)C1 (centres undefined) here?
**A.** Its Potency is “inactive”.

**Q.** Which Potency does the source give for CCN(CC(=O)Nc1ccccc1C(F)(F)F)C(=O)CSCc1c(C)noc1C here?
**A.** Its Potency is “inactive”.

**Q.** For Cc1ccc(CN2CCNC(=O)C2CC(=O)NCc2csc(C(C)C)n2)cc1 (centres undefined), which Potency is on record?
**A.** Its Potency is 11.7 µM (active).

**Q.** Which Potency does the source give for COc1cc(OC)cc(-c2cc3nc(C4CCN(C(=O)OC(C)(C)C)CC4)cc(=O)n3[nH]2)c1 here?
**A.** Its Potency is 1.65 µM (active).

**Q.** Which Potency does the source give for Cc1ccc(Cn2c(SCC(=O)N/N=C/c3ccccc3OCC(=O)O)nc3ccccc32)cc1 here?
**A.** Its Potency is “inactive”.

**Q.** For CCC(C(=O)OCCN(CC)CC)c1ccccc1 (centres undefined), which Potency is on record?
**A.** The Potency was “inactive”.

**Q.** With COc1cc(S(=O)(=O)N2CCN=C2c2ccccc2)ccc1Cl as the molecule, how does the Potency read?
**A.** Its Potency is “inactive”.

**Q.** For COC(=O)c1ccc(/C=N/NC(=O)C(=O)N2CCCCCC2)cc1, which Potency is on record?
**A.** Its Potency is “inactive”.

**Q.** Which Potency does the source give for NC(N)=N/N=C/c1ccc(Cl)c([N+](=O)[O-])c1 here?
**A.** The Potency was 11.7 µM (active).

**Q.** Which Potency does the source give for COc1ccc(CN2C(=O)CN=C2Nc2ccc(C)cc2C)cc1 here?
**A.** Its Potency is “inactive”.

**Q.** Which Potency does the source give for COc1cc2c(cc1OC)C(c1ccccc1Br)NC(=O)C2 (centres undefined) here?
**A.** The Potency was “inactive”.

**Q.** Which Potency does the source give for CC(O)c1nc2c(c(=O)n(C)c(=O)n2C)n1C (centres undefined) here?
**A.** The Potency was “inactive”.

**Q.** With CC(C)=NN1C(=O)c2ccccc2NC1(C)C as the molecule, how does the Potency read?
**A.** The Potency was “inactive”.

**Q.** For COc1cc(NC(=O)CN2C(=O)NC(C)(c3ccc(OC(F)F)cc3)C2=O)cc(OC)c1OC (centres undefined), which Potency is on record?
**A.** The Potency was “inactive”.
